According to PubChem BioAssay (Tox21):
Several values for one entry are separate records, joined by “and”; a condition that tells them apart may be missing. Equal values may be shown once. Records with an inconclusive call do not appear. Entries that show only a call come without a potency. Some structures have more than one record in an assay (separate samples or runs), and their calls can disagree. Activity calls are given as the source filed them. Unless noted, the call rests on the fitted dose curve; in most records, active means well fitted curve in the direction sought with a large enough effect in the repeat runs; inconclusive means weak or mixed curves; inactive means no such curve, though single readings can be large; an effect the other way counts as inactive or inconclusive.

Tests used:
[1] = target: Retinoic acid receptor RXR-alpha (Homo sapiens) (UniProt P19793); assay: qHTS assay to identify small molecule agonists of the RXR signaling pathway (AID 1159527; calls by dose curve; further: nearly all actives have a fitted effect of over 35% in size; further: potency means the concentration at half of the fitted maximal effect)
Method in brief: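 Cells plated at 2,000/well, rested 5 hr at 37 C, pin-dosed with DMSO compound solutions, incubated 16 hr, then loaded with B/G FRET substrate for 2 hr at RT before dual-emission fluorescence reading.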

[2] = qHTS assay to identify small molecule agonists of the RXR signaling pathway - cell viability counter screen (AID 1159529); further: nearly all actives have a fitted effect of over 50% in size; further: potency means the concentration at half of the fitted maximal effect
Method in brief: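 Steps: seed RXR-alpha-UAS-bla HEK 293T cells in assay medium containing 2% charcoal-stripped FBS; incubate 5 hr; add compounds in DMSO; incubate 16 hr at 37 C; after the bla read, add CellTiter-Glo and read luminescence at 30 min.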

[3] = qHTS assay to identify small molecule antagonists of the retinoid acid receptor (RAR) signaling pathway - cell viability counter screen (AID 1159551); further: nearly all actives have a fitted effect of over 35% in size
Method in brief: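 Cells (C3RL4) are plated, incubated overnight, dosed with compound in DMSO, then given retinol at 1 uM final. After 6 h at 37 C, CellTiter-Glo is added and luminescence read following 30 min at room temperature.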

[4] = qHTS assay to identify small molecule antagonists of the retinoic acid receptor (RAR) signaling pathway (AID 1159552; further: nearly all actives have a fitted effect of over 50% in size; further: potency means the concentration at half of the fitted maximal effect)
Method in brief: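 Retinol at 1 uM final stimulated RARE-luciferase expression in C3RL4 cells exposed to test compounds for 6 hr at 37 C. Reduced luminescence, read 30 min after detection reagent, indicated pathway antagonism.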

[5] = qHTS assay to identify small molecule agonists of the retinoic acid receptor (RAR) signaling pathway (AID 1159553)
Method in brief: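 Seed C3RL4 reporter cells at 1,000 per well and incubate overnight at 37 C. Add compounds in DMSO, incubate 6 hr. Add luciferase reagent, wait 30 min at room temperature, read luminescence.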

[6] = qHTS assay to identify small molecule antagonists of the estrogen related receptor (ERR) signaling pathway from Tox21 library - cell viability counter screen (AID 1224834); further: nearly all actives have a fitted effect of over 30% in size
Method in brief: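 ERR cells, 2,000/well; 6 h settle at 37 C/5% CO2; pin-tool compound transfer in DMSO; 17.5 h at 37 C; CellTiter-Fluor, 30 min; fluorescence intensity.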

[7] = target: Luciferin 4-monooxygenase (Photinus pyralis) (UniProt P08659); assay: qHTS assay to identify small molecule inhibitors of firefly luciferase (AID 1224835); further: nearly all actives have a fitted effect of over 25% in size; further: potency means the concentration at half of the fitted maximal effect
Method in brief: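 Biochemical qHTS: compounds run as interplate titrations against purified firefly enzyme, with D-luciferin and ATP each at its KM concentration. Light output recorded by CCD imaging.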

[8] = qHTS assay to identify small molecule agonists of the constitutive androstane receptor (CAR) signaling pathway - cell viability counter screen (AID 1224836); further: series mostly up to about 92 µM; nearly all actives have a fitted effect of over 45% in size
Method in brief: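 Cells were seeded and incubated 4 hrs. Compounds were added across 15 concentrations together with PK11195 at 0.75 uM final. Plates were incubated 23 hrs at 37 C. CellTiter-Fluor was added and fluorescence measured.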

[9] = qHTS assay to identify small molecule antagonists of the constitutive androstane receptor (CAR) signaling pathway - cell viability counter screen (AID 1224837); further: series mostly up to about 92 µM; nearly all actives have a fitted effect of over 45% in size
Method in brief: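 Viability was measured with CellTiter-Fluor in a HepG2 line carrying stably transfected hCAR and a CYP2B6-2.2kb construct. Cells were exposed for 23 hr at 37 C to 15 compound concentrations with 50 nM CITCO as agonist.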

[10] = target: Nuclear receptor subfamily 1 group I member 3 (Homo sapiens) (UniProt Q14994); assay: qHTS assay to identify small molecule antagonists of the constitutive androstane receptor (CAR) signaling pathway (AID 1224838);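 further: HepG2 cells stably expressing hCAR with CYP2B6 luciferase reporter stimulated by CITCO; nearly all actives have a fitted effect of over 40% in size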
Method in brief: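 Antagonist mode used CITCO at a final 50 nM to activate CAR in human hepatoma HepG2 cells carrying stable hCAR and a 2.2 kb CYP2B6 promoter-luciferase construct. Compounds were tested at 15 concentrations over 24 h, with luminescence as the end point.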

[11] = target: Nuclear receptor subfamily 1 group I member 3 (Homo sapiens) (UniProt Q14994); assay: qHTS assay to identify small molecule agonists of the constitutive androstane receptor (CAR) signaling pathway (AID 1224839); further: nearly all actives have a fitted effect of over 15% in size; further: potency means the concentration at half of the fitted maximal effect
Method in brief: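 Cells were plated and incubated 4 hrs, then dosed with compounds at 15 concentrations. PK11195 was added to 0.75 uM final. After 24 hrs at 37 C, luciferase luminescence was measured.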

[12] = qHTS assay to identify small molecule antagonists of the estrogen related receptor signaling pathway with the pleiotropic PPARgamma coactivator (PGC) from Tox21 10K library - cell viability counter screen (AID 1224840; active means well fitted cell-killing curve with a large enough effect in the repeat runs, not every such curve was filed as active; further: nearly all actives have a fitted effect of over 40% in size)
Method in brief: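 Multiplexed viability counter screen in the PGC/ERR cell line: cells treated with DMSO-dissolved compounds for 17.5 hours at 37 C, then viability measured as CellTiter-Fluor fluorescence.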

[13] = target: Thyrotropin receptor (Homo sapiens) (UniProt P16473); assay: qHTS assay to identify small molecule agonists of the thyroid stimulating hormone receptor (TSHR) signaling pathway (AID 1224843; calls by dose curve; further: nearly all actives have a fitted effect of over 45% in size; further: potency means the concentration at half of the fitted maximal effect)
Method in brief: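 HEK293/TSHR, 800 cells/well; cpd 30 min RT; add cAMP-d2 + anti-cAMP-cryptate, 1 h RT; fluorescence read on plate reader. 15-pt titration, n=3.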

[14] = qHTS assay to identify small molecule antagonists of the estrogen related receptor signaling pathway with the pleiotropic PPARgamma coactivator (PGC) from Tox21 10K library (AID 1224841; call rule not given here; further: series mostly up to about 92 µM; actives are mostly falling curves and most rising ones were filed inactive; nearly all actives have a fitted effect of over 50% in size)
Method in brief: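 Steps: plate 2,000 PGC/ERR cells per well; incubate 6 h at 37 C with 5% CO2; transfer compounds from DMSO stocks by pin tool; incubate 18 h at 37 C; add One-Glo; measure luminescence 30 min later.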

[15] = qHTS assay to identify small molecule agonists of the estrogen related receptor signaling pathway with the pleiotropic PPARgamma coactivator (PGC) from Tox21 10K library (AID 1224842); further: nearly all actives have a fitted effect of over 15% in size; further: potency means the concentration at half of the fitted maximal effect
Method in brief: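 PGC/ERR reporter cell line, 2,000 cells per well, incubated 6 h at 37 C before 23 nL compound in DMSO was added. After 18 h at 37 C, One-Glo luminescence read following 30 min at room temperature.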

[16] = qHTS assay to identify small molecule antagonists of the estrogen related receptor (ERR) signaling pathway - cell viability counter screen (AID 1224818);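 further: series mostly up to about 46 µM; viability measured after 17.5 h of compound exposure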
Method in brief: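 ERR cells, 2,000/well; 6 h settle at 37 C/5% CO2; compound pin transfer (DMSO); 17.5 h at 37 C; CellTiter-Fluor, 30 min, fluorescence read.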

Sequence of Thyrotropin receptor (Homo sapiens) (P16473 whole entry, looked up): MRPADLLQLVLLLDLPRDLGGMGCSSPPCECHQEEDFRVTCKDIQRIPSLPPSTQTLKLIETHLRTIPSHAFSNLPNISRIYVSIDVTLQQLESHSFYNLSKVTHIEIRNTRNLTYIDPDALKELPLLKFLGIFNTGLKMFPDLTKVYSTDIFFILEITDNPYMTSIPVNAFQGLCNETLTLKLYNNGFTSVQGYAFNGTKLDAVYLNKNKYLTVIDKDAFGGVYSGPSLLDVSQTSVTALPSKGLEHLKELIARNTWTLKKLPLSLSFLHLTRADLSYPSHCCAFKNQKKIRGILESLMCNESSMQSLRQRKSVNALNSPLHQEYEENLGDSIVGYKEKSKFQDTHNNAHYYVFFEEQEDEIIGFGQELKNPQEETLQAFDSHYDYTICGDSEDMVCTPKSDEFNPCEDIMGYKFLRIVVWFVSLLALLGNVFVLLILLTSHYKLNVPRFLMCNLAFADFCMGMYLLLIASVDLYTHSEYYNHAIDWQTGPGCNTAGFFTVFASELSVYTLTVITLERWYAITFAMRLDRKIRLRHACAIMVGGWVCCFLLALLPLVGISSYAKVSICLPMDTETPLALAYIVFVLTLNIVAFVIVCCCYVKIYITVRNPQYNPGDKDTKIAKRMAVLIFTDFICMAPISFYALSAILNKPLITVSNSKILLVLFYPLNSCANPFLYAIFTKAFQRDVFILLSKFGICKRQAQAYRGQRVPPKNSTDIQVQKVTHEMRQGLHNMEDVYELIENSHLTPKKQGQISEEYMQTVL
Sequence of Retinoic acid receptor RXR-alpha (Homo sapiens) (P19793 whole entry, looked up): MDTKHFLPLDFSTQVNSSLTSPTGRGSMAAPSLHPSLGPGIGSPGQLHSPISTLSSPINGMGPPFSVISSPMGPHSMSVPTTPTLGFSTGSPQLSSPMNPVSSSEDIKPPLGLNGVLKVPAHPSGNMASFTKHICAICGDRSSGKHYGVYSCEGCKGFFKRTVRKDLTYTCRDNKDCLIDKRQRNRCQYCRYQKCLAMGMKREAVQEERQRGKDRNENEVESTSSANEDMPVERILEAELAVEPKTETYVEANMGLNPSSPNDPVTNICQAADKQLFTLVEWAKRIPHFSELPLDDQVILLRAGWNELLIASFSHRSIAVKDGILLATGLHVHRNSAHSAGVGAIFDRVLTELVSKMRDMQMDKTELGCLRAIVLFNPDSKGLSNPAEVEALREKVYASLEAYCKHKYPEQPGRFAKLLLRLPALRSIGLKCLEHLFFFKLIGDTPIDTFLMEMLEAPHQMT
Sequence of Luciferin 4-monooxygenase (Photinus pyralis) (P08659 whole entry, looked up): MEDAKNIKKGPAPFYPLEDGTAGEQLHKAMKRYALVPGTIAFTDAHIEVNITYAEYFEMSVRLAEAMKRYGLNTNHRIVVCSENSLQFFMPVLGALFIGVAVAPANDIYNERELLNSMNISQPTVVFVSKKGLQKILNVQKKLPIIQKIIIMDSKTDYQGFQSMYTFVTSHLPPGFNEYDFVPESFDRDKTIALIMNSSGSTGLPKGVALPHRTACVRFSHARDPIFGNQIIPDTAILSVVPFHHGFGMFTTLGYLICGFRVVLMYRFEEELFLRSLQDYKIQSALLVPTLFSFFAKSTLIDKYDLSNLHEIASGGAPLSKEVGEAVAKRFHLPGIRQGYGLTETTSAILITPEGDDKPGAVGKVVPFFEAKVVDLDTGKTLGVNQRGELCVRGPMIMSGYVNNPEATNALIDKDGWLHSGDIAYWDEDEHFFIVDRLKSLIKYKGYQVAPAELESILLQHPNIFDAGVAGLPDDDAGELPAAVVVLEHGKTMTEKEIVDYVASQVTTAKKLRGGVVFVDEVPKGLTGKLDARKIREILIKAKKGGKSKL
Sequence of Nuclear receptor subfamily 1 group I member 3 (Homo sapiens) (Q14994 whole entry, looked up): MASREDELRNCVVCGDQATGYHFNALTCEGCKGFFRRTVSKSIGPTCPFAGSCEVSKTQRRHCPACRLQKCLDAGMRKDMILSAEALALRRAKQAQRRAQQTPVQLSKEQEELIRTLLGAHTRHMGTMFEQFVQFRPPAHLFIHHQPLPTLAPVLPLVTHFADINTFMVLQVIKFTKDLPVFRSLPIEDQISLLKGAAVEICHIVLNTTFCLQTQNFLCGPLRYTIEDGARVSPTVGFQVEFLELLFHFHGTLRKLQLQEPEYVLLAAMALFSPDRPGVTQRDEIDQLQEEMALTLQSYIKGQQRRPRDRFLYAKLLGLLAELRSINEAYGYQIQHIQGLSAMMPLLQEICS

Brc1cc(Oc2cc(Br)c(Br)c(Br)c2Br)c(Br)c(Br)c1Br
Potency [1]: inactive
Potency [2]: 1.39 µM (active) and inactive
Potency [3]: inactive
Potency [4]: inactive
Potency [5]: inactive
Potency [6]: inactive
Potency [7]: inactive
Potency [8]: inactive
Potency [9]: inactive
Potency [10]: inactive
Potency [11]: inactive
Potency [12]: inactive
Potency [13]: inactive

c1cc(-c2ccncc2)ccn1
Potency [1]: inactive
Potency [2]: inactive
Potency [3]: inactive
Potency [4]: inactive
Potency [5]: inactive
Potency [6]: inactive
Potency [7]: inactive
Potency [8]: inactive
Potency [9]: inactive
Potency [10]: inactive
Potency [11]: inactive
Potency [12]: inactive
Potency [13]: inactive

CCCCCCCCCC(=O)OC
Potency [1]: inactive
Potency [2]: inactive
Potency [3]: inactive
Potency [4]: inactive
Potency [5]: inactive
Potency [6]: inactive
Potency [7]: inactive
Potency [8]: inactive
Potency [9]: inactive
Potency [11]: inactive
Potency [12]: inactive
Potency [13]: inactive

CCCCC(CC)COP(=O)(OCC(CC)CCCC)OCC(CC)CCCC (centres undefined)
Potency [1]: inactive
Potency [2]: inactive
Potency [3]: inactive
Potency [6]: inactive
Potency [7]: inactive
Potency [8]: inactive
Potency [9]: inactive
Potency [10]: inactive
Potency [11]: inactive
Potency [12]: inactive
Potency [13]: inactive

C=C(C)C1CC=C(C)CC1 (centres undefined)
Potency [1]: inactive
Potency [2]: inactive
Potency [3]: inactive
Potency [6]: inactive
Potency [7]: inactive
Potency [8]: inactive
Potency [9]: inactive
Potency [11]: inactive
Potency [12]: inactive

COC(=O)CCC(=O)OC
Potency [1]: inactive
Potency [2]: inactive
Potency [3]: inactive
Potency [6]: inactive
Potency [7]: inactive
Potency [8]: inactive
Potency [9]: inactive
Potency [11]: inactive
Potency [12]: inactive
Potency [14]: inactive
Potency [15]: inactive
Potency [13]: inactive

c1ccc2c(c1)c1cccc3ccc4cccc2c4c31
Potency [1]: 43.4 µM (active) and inactive
Potency [2]: inactive
Potency [3]: inactive
Potency [6]: inactive
Potency [7]: inactive
Potency [8]: inactive
Potency [9]: inactive
Potency [11]: 13.6 µM (active) and 27.3 µM (active)
Potency [12]: inactive
Potency [13]: inactive

CC(C)=CCC/C(C)=C\CO
Potency [1]: inactive
Potency [2]: inactive
Potency [3]: inactive
Potency [6]: inactive
Potency [7]: inactive
Potency [8]: inactive
Potency [9]: inactive
Potency [12]: inactive
Potency [13]: inactive

Cc1c(C(N)=O)cc([N+](=O)[O-])cc1[N+](=O)[O-]
Potency [1]: inactive
Potency [2]: inactive
Potency [3]: inactive
Potency [6]: inactive
Potency [7]: inactive
Potency [8]: inactive
Potency [9]: inactive
Potency [11]: inactive
Potency [12]: inactive
Potency [13]: inactive

O=S(=O)(O)c1ccc(O)cc1
Potency [1]: inactive
Potency [2]: inactive
Potency [3]: inactive
Potency [4]: inactive
Potency [5]: inactive
Potency [6]: inactive
Potency [7]: inactive
Potency [8]: inactive
Potency [9]: inactive
Potency [12]: inactive
Potency [13]: inactive

O=C=Nc1ccc(Cc2ccc(N=C=O)cc2)cc1
Potency [1]: inactive
Potency [2]: inactive
Potency [3]: inactive
Potency [4]: inactive
Potency [5]: inactive
Potency [6]: inactive
Potency [7]: inactive
Potency [8]: inactive
Potency [9]: inactive
Potency [12]: inactive
Potency [14]: inactive
Potency [15]: inactive
Potency [13]: inactive

O=CCCCC=O
Potency [1]: inactive
Potency [2]: inactive
Potency [3]: inactive
Potency [6]: inactive
Potency [7]: inactive
Potency [8]: inactive
Potency [9]: inactive
Potency [11]: inactive
Potency [12]: inactive
Potency [14]: inactive
Potency [15]: inactive

c1ccc2c(c1)Oc1ccccc1S2
Potency [1]: inactive
Potency [2]: inactive
Potency [3]: inactive
Potency [6]: inactive
Potency [7]: 72.1 µM (active)
Potency [8]: inactive
Potency [9]: inactive
Potency [10]: inactive
Potency [11]: inactive
Potency [12]: inactive
Potency [13]: inactive

Nc1ncnc2nc[nH]c12
Potency [1]: inactive
Potency [2]: inactive
Potency [4]: inactive
Potency [5]: inactive
Potency [6]: inactive
Potency [7]: inactive
Potency [8]: inactive
Potency [9]: inactive
Potency [11]: inactive
Potency [12]: inactive
Potency [14]: inactive
Potency [15]: 54.5 µM (active)
Potency [13]: inactive

CC1=CC2C3CC(C=C3C)C2C1 (centres undefined)
Potency [1]: inactive
Potency [2]: inactive
Potency [3]: inactive
Potency [6]: inactive
Potency [7]: inactive
Potency [8]: inactive
Potency [9]: inactive
Potency [11]: inactive
Potency [12]: inactive
Potency [14]: inactive
Potency [15]: inactive
Potency [13]: inactive

OC(CCl)CCl
Potency [1]: inactive
Potency [2]: inactive
Potency [3]: inactive
Potency [6]: inactive
Potency [7]: inactive
Potency [8]: inactive
Potency [9]: inactive
Potency [10]: inactive
Potency [11]: inactive
Potency [12]: inactive
Potency [13]: inactive

CC(C)=CCCC(C)CCO (centres undefined)
Potency [1]: inactive
Potency [2]: inactive
Potency [3]: inactive
Potency [4]: inactive
Potency [5]: inactive
Potency [6]: inactive
Potency [7]: inactive
Potency [8]: inactive
Potency [9]: inactive
Potency [12]: inactive
Potency [13]: inactive

CC(C)OB(OC(C)C)OC(C)C
Potency [1]: inactive
Potency [2]: inactive
Potency [3]: inactive
Potency [6]: inactive
Potency [7]: inactive
Potency [8]: inactive
Potency [9]: inactive
Potency [10]: inactive
Potency [11]: inactive
Potency [12]: inactive
Potency [14]: inactive
Potency [15]: inactive

COc1ccccc1/C=C/C=O
Potency [1]: inactive
Potency [2]: inactive
Potency [3]: inactive
Potency [7]: inactive
Potency [8]: inactive
Potency [9]: inactive
Potency [12]: inactive
Potency [13]: 31.4 µM (active) and 54.5 µM (active)

CCOCCOCCO
Potency [1]: inactive
Potency [2]: inactive
Potency [3]: inactive
Potency [6]: inactive
Potency [7]: inactive
Potency [8]: inactive
Potency [9]: inactive
Potency [12]: inactive
Potency [14]: inactive
Potency [15]: inactive
Potency [13]: inactive

O=P(O)(O)O
Potency [1]: inactive
Potency [2]: inactive
Potency [3]: inactive
Potency [4]: inactive
Potency [5]: inactive
Potency [6]: inactive
Potency [8]: inactive
Potency [9]: inactive
Potency [12]: inactive
Potency [13]: inactive

Oc1ccc(O)cc1
Potency [1]: inactive
Potency [2]: inactive
Potency [4]: 17.1 µM (active) and 24.3 µM (active) and 10.6 µM (active)
Potency [5]: inactive
Potency [16]: inactive
Potency [6]: inactive
Potency [7]: inactive
Potency [8]: inactive
Potency [9]: inactive
Potency [11]: 30.5 µM (active) and 34.4 µM (active)
Potency [12]: inactive
